For seven compounds, Potency results are on record in PubChem BioAssay (Tox21).

Values without a mark were called inactive. Records with an inconclusive call do not appear. The source made the active and inactive calls. Unless noted, the call rests on the fitted dose curve.

The nature of assay [1]: Nuclear factor erythroid 2-related factor 2/antioxidant responsive element (Nrf2/ARE) small molecule agonists: qHTS cell viability counter screen in human keratinocytes (AID 1919968; active means well fitted cell-killing curve with a large enough effect in the repeat runs; further: nearly all actives have a fitted effect of over 55% in size; further: potency means the concentration at half of the fitted maximal effect). The essentials:
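Viability counter-screen: KeratinoSens reporter cells, DMSO-delivered compounds, 23 h at 37 C, CellTiter-Fluor fluorescence.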
On the technique in general: Quantitative high-throughput screening tests each substance at several concentrations.

The nature of assay [2]: Nuclear factor erythroid 2-related factor 2/antioxidant responsive element (Nrf2/ARE) small molecule agonists: luciferase reporter gene qHTS assay in human keratinocytes (AID 1919969). Further: nearly all actives have a fitted effect of over 35% in size. On the technique in general: Reporter assays use an easily measured gene product as a stand-in for the process of interest.
The target of assay [3] is Gonadotropin-releasing hormone receptor (Homo sapiens) (UniProt P30968). The experiment in a line: Human gonadotropin-releasing hormone receptor (GnRHR) small molecule agonists, calcium flux assay in GnRHR-HEK293 cells (AID 1920063). Further: nearly all actives have a fitted effect of over 35% in size. An outline of the steps: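 Tox21-format agonist screen using human GnRHR-expressing HEK293 cells and a fluorescent calcium dye; kinetic 3-min fluorescence reading after compound addition, 15-point concentration series run in triplicate.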
Sequence of Gonadotropin-releasing hormone receptor (Homo sapiens) (P30968 whole entry, looked up): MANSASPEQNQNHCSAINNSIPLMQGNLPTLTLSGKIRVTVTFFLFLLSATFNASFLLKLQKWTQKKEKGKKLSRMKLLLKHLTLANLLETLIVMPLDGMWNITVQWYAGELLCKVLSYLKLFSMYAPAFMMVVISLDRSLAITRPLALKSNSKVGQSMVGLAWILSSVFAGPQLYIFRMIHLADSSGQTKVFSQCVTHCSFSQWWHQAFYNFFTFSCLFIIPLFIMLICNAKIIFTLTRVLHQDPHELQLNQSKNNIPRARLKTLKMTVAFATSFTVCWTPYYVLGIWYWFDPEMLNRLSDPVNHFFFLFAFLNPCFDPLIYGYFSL
Background: Calcium flux is commonly read through the fluorescence of an indicator in the cells.

The nature of assay [4]: G protein-coupled receptor (GPCR) small molecule agonists, calcium flux assay: HEK293 wild type cell line counter screen (AID 1920065). The essentials:
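In this agonist-mode screen, ATP is the positive control and DMSO the vehicle. Cells grow 18 h before a 1 h dye incubation at 37 C; signal is taken at Ex/Em 480/540 over 3 min.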

Assay [5] can be described thus: p53 small molecule agonists, cell-based qHTS assay with human liver microsomes: qHTS cell viability counter screen (AID 1963579). Further: nearly all actives have a fitted effect of over 45% in size. Further: potency means the concentration at half of the fitted maximal effect. An outline of the steps: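 p53RE-bla cells, 4,000/well, dosed 5 hours after plating, with human liver microsomes (0.5 mg/mL final) plus NADPH (0.5 mg/mL final), 16 hours at 37 C. Viability read as CellTiter-Glo luminescence after 30 min at room temperature.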

Assay [6] is described as follows: p53 small molecule agonists, cell-based qHTS assay with rat liver microsomes: qHTS cell viability counter screen (AID 1963580). Further: nearly all actives have a fitted effect of over 45% in size. The essentials: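 In HCT-116 cells carrying a p53 response element-bla reporter, compounds were metabolically activated in situ by rat liver microsomes with NADPH over 16 h. Cell ATP content then served as the cytotoxicity measure.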
A short description of assay [7]: p53 small molecule agonists, cell-based qHTS assay: qHTS cell viability counter screen (AID 1963581). Further: nearly all actives have a fitted effect of over 45% in size. The essentials:
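Compounds are pinned onto HCT-116 p53RE-bla cells and left 16 h at 37 C. Following the reporter FRET read, ATP is quantified by CellTiter-Glo luminescence after 30 min at room temperature.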

In assay [8] the target is 5-hydroxytryptamine receptor 2A (Homo sapiens) (UniProt P28223). The experiment in a line: 5-hydroxytryptamine receptor 2A (HTR2A) small molecule antagonists, cell-based qHTS assay (AID 1963586). Further: nearly all actives have a fitted effect of over 45% in size. The essentials:
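Antagonist-mode intracellular calcium assay: DOI (4 nM) added after 5 min compound pre-incubation at room temperature to dye-loaded HTR2A-CHO cells. Fluorescence followed for 3 min, sampled every second.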

Assay [9] shares this target. The experiment in a line: 5-hydroxytryptamine receptor 2A (HTR2A) small molecule agonists, cell-based qHTS assay (AID 1963587). Further: nearly all actives have a fitted effect of over 30% in size. An outline of the steps:
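HTR2A-CHO cells, plated 18 h at 37 C/5% CO2, dye-loaded 1 h at 37 C; compounds in DMSO added by pin tool (agonist mode). Intracellular calcium flux read as kinetic fluorescence on FDSS over 2 min at 1 s intervals.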

Assay [10] addresses Muscarinic acetylcholine receptor M1 (Homo sapiens) (UniProt P11229). The experiment in a line: Cholinergic receptor muscarinic 1 (CHRM1) small molecule antagonists, cell-based qHTS assay (AID 1963588). Further: nearly all actives have a fitted effect of over 40% in size. Further: potency means the concentration at half of the fitted maximal effect. An outline of the steps:
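CHRM1-CHO calcium-flux assay, antagonist mode. Cells were seeded 18 h, dye-loaded 1 h at 37 C and given compound for 5 min at RT, then acetylcholine was added at 50nM. FDSS fluorescence was read 3 min; 15 concentrations, three runs.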

For assay [11] the target is unchanged. The experiment in a line: Cholinergic receptor muscarinic 1 (CHRM1) small molecule agonists, cell-based qHTS assay (AID 1963589). Further: nearly all actives have a fitted effect of over 35% in size. An outline of the steps: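 Stable CHRM1-CHO cells (human receptor) were incubated 18 h, dye-loaded for 1 h at 37 C and exposed to test compounds for agonist activity, with calcium-dependent fluorescence followed kinetically.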
Assay [12] can be described thus: cAMP Responsive Elements (CRE) small molecule antagonists, cell-based qHTS assay (AID 1963591; active means well fitted inhibition curve with a large enough effect in the signal ratio in the repeat runs, not every such curve was filed as active; the % refers to the signal ratio). The essentials: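 qHTS in CRE-bla HEK 293T cells: compound in DMSO, then 0.25 uM NKH477 (final), 3 h at 37 °C/5% CO2; beta-lactamase FRET read-out after 2 h substrate incubation.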
Assay [13] deals with Beta-2 adrenergic receptor (Homo sapiens) (UniProt P07550). The assay is described as follows: Adrenergic beta2 receptor (ADRB2) small molecule antagonists, cell-based qHTS assay (AID 1963592). Further: series mostly up to about 92 µM; nearly all actives have a fitted effect of over 50% in size. The essentials:
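Cells (CHO, stable ADRB2 overexpression) incubated 18-20hr at 37C; compounds added from DMSO; agonist mix (1nM isoproterenol, 100uM IBMX, 25uM Ro-20-1724) added; 0.5hr RT; d2-cAMP and anti-cAMP-cryptate added; 1hr RT; 665/615 nm read.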

Assay [14] has as its target D(2) dopamine receptor (Homo sapiens) (UniProt P14416). The experiment in a line: Dopamine D2 receptor (DRD2) small molecule agonists, cell-based qHTS assay (AID 1963594). Further: nearly all actives have a fitted effect of over 35% in size. An outline of the steps: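 HEK293 cells stably expressing DRD2 were cultured 24 h at 37 C, then given Ro20-1724 (0.1 mM final) and compounds for 10 min at room temperature. NKH477 (200nM) was then added for 30 min. cAMP was read by HTRF.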

Assay [15] has the same target. The experiment in a line: Dopamine D2 receptor (DRD2) small molecule antagonists, cell-based qHTS assay (AID 1963595; active means well fitted inhibition curve with a large enough effect in the signal ratio in the repeat runs, with a control signal flat; the % refers to the signal ratio). The essentials: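 Human DRD2 antagonist qHTS measuring cAMP by HTRF. The cells are exposed to compound for 10 min, then to NKH477 (200 nM) and quinpirole (12 nM) for 30 min at RT, with Ro20-1724 (0.1 mM) present throughout.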
Assay [16] is described as follows: cAMP Responsive Elements (CRE) small molecule agonists, cell-based qHTS assay (AID 1963590). The essentials:
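FRET-based beta-lactamase readout (LiveBLAzer B/G, 2 h RT) quantified CRE activation in HEK 293T CRE-bla cells after 3 h treatment with DMSO-dissolved compounds.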

The target of assay [17] is Beta-2 adrenergic receptor (Homo sapiens) (UniProt P07550). The assay is described as follows: Adrenergic beta2 receptor (ADRB2) small molecule agonists, cell-based qHTS assay (AID 1963593).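 Further: CHO cells stably overexpressing human ADRB2.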 An outline of the steps: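 CHO cells stably over-expressing ADRB2 were plated overnight at 37C, then dosed with compounds plus a stimulation mix containing 100uM IBMX and 25uM Ro-20-1724 for 0.5hr at room temperature. cAMP was measured by HTRF competition, 1hr.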
Sequence of Beta-2 adrenergic receptor (Homo sapiens) (P07550 whole entry, looked up): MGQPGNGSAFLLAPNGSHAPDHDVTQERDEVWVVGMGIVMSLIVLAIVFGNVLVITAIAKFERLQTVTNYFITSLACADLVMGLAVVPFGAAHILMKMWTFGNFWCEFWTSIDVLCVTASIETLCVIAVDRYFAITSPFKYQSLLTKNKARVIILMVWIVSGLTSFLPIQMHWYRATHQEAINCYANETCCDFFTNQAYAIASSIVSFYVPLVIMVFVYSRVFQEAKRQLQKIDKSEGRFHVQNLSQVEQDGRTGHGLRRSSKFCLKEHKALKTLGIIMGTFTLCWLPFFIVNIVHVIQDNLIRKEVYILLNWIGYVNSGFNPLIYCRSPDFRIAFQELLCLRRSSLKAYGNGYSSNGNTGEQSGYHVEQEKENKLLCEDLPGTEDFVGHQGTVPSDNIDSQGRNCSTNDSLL

Assay [18] can be described thus: p53 small molecule agonists, cell-based qHTS assay with rat liver microsomes (AID 1963578). The essentials: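 p53RE-bla cells, 4,000/well, pre-incubated 5 h, then given compounds plus rat liver microsomes (0.5 mg/mL final) and NADPH (0.5 mg/mL final). Incubation 16 h at 37 C; beta-lactamase reporter read by LiveBLAzer fluorescence after 2 h at room temperature.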

Assay [19] can be described thus: p53 small molecule agonists, cell-based qHTS assay (AID 1963582; active means well fitted activation curve with a large enough effect in the signal ratio in the repeat runs, not every such curve was filed as active; the % refers to the signal ratio). The essentials: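 Agonist activity was scored from beta-lactamase FRET fluorescence in p53RE-bla cells treated 16 h at 37 C with compounds in DMSO, substrate incubation being 2 h at room temperature.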

Sequence of D(2) dopamine receptor (Homo sapiens) (P14416 whole entry, looked up): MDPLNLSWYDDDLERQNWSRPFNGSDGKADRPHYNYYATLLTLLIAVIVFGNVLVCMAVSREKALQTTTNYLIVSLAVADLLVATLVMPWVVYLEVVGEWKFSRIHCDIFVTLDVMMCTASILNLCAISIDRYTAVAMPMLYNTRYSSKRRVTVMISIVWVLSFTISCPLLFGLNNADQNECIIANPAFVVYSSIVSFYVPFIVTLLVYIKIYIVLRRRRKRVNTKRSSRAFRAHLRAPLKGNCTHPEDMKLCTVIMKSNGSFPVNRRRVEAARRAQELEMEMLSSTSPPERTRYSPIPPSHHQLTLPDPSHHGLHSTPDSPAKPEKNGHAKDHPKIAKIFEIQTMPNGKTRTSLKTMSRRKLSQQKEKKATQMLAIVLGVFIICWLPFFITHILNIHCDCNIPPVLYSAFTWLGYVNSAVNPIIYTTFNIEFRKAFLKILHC
Sequence of Muscarinic acetylcholine receptor M1 (Homo sapiens) (P11229 whole entry, looked up): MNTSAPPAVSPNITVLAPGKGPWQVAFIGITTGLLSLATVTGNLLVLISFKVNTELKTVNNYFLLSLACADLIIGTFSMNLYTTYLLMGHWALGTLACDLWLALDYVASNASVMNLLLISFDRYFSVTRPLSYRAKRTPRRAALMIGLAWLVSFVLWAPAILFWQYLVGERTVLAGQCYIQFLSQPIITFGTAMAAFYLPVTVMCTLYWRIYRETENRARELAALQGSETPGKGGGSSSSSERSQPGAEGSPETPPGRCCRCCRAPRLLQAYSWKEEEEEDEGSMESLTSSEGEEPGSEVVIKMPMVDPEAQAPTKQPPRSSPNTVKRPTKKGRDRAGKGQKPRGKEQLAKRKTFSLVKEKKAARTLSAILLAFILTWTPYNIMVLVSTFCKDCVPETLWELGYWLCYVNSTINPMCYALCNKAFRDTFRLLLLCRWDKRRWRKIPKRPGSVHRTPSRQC
Sequence of 5-hydroxytryptamine receptor 2A (Homo sapiens) (P28223 whole entry, looked up): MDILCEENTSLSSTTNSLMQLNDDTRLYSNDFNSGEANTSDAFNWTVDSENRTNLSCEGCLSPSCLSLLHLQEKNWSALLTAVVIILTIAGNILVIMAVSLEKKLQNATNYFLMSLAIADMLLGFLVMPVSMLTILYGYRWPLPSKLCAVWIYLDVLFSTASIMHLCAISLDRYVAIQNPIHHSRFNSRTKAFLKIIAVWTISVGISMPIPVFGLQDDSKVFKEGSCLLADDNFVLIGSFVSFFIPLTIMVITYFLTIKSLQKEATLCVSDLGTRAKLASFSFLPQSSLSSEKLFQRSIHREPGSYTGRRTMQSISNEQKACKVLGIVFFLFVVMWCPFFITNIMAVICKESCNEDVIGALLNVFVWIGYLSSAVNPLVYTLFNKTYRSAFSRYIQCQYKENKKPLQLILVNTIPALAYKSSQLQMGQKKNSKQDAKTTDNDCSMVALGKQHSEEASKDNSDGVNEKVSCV

Consider `CN(C(=O)CN(CCO)CC(=O)N(C)C(C)(C)Cc1ccccc1)C(C)(C)Cc1ccccc1`, for which the Potency result in [1], in assay [2], in assay [3], in assay [4], in assay [5] and in assay [6] was “inactive” in each case. The Potency result in assay [7], in [8], in [9], in assay [10], in [11] and in [12] was “inactive” each time. The Potency result in [13], in assay [14] and in [15] was “inactive” throughout.

Take `C#CC(O)C(CC)CCCC` (stereo not drawn): the Potency entry in assay [1], in assay [2], in [3], in [4], in assay [5] and in assay [6] was “inactive” each time. The Potency result in assay [7], in assay [8], in assay [9], in [10], in assay [11] and in assay [16] was “inactive” throughout. Further, the Potency entry in assay [12], in [13], in assay [17] and in [15] was “inactive” each time.

For `COc1ccc2cc(S(=O)(=O)N[C@H](CC(=O)N[C@H](Cc3ccc(CN4[C@H](C)CCC[C@@H]4C)cc3)C(=O)N(C)C(C)C)c3ccc4c(c3)OCO4)ccc2c1`, the results for the Potency in assay [1] and in [5] were 41 µM (active) and 43.3 µM (active), respectively. Moreover, the Potency result in assay [2], in [3], in assay [4], in assay [18], in assay [6] and in assay [8] was “inactive” in each case. For the same compound, the Potency result in assay [9], in [11], in [13] and in assay [17] was “inactive” in each case.

As to `CC/C(C)=N\O[Si](C)(O/N=C(\C)CC)O/N=C(\C)CC`, the Potency result in assay [1], in assay [2], in assay [3], in [4], in assay [18] and in [5] was “inactive” in each case. The Potency result in [6], in assay [7], in assay [19], in [9], in assay [11] and in assay [16] was “inactive” in each case. Moreover, the Potency entry in assay [12], in assay [13] and in assay [14] was “inactive” throughout. The Potency in [10] is 3.39 µM (active).

In the case of `COCCOC(=O)CC#N`, the Potency entry in [1], in assay [2], in [3], in assay [4], in assay [5] and in assay [6] was “inactive” in each case. The Potency entry in assay [7], in [19], in assay [8], in assay [9], in [10] and in assay [11] was “inactive” throughout. Also, the Potency result in assay [16], in assay [12], in assay [13], in [17], in assay [14] and in assay [15] was “inactive” in each case.

As to `CC(C)(C)c1ccc(-c2ccc(C(C)(C)C)cc2)cc1`, the Potency entry in assay [1], in [2], in assay [3], in [4], in assay [5] and in assay [6] was “inactive” in each case. Further, the Potency result in [7], in assay [8], in assay [9], in assay [10], in assay [16] and in assay [12] was “inactive” each time. The Potency result in [13], in [14] and in assay [15] was “inactive” throughout.

Turning to `Cc1cccc(C)c1NC(=O)CN(CC(=O)O)CC(=O)O`, the Potency entry in assay [1], in assay [2], in assay [3], in assay [4], in assay [5] and in [6] was “inactive” in each case. The Potency result in [7], in assay [8], in [9], in [10], in assay [11] and in [16] was “inactive” throughout. Also, the Potency entry in assay [12], in assay [13], in assay [14] and in assay [15] was “inactive” throughout.
